Data taken from PubChem BioAssay AID1159580 (chemical genetic matrix, 2015).
Out of some 5,500 compounds screened, about 2,000 (36%) were called active. Another 18% or so got no clear call; they are omitted. Rule as the data show it: active = normalized growth mostly below about 0.91 (no sharp cut-off); inconclusive = no clear call, values can overlap the other calls; inactive = mostly above about 0.92. Some of the results follow.

Experiment: chemical genetic growth profiling, strain panel (AID 1159580);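 also: tested at 20 µM; growth read once vehicle control cultures reached saturation at 30 °C; 1 = growth at the plate median or of vehicle wells; lower values mean less growth of the strain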
Conditions: S. cerevisiae deletion strains, growth OD
[1] = locus YHR030C, strain SLT2, active compounds read low
[2] = locus YAL013W, strain DEP1, active compounds read low
[3] = locus YMR263W, strain SAP30, active compounds read low
[4] = locus YNL153C, strain GIM3, active compounds read low
[5] = locus YNL322C, strain KRE1, active compounds read low
[6] = locus YPL055C, strain LGE1, active compounds read low
[7] = locus YPL241C, strain CIN2, active compounds read low

Measured: normalized growth

C[N+](C)(C)C[C@H](O)CC(=O)[O-]
inactive: [1] 0.972 | locus YHR079C, strain IRE1, active compounds read low 0.984 | locus YJL095W, strain BCK1, active compounds read low 1.02 | locus YJR066W, strain TOR1, active compounds read low 0.923 | locus YLR113W, strain HOG1, active compounds read low 1.01 | locus YNL183C, strain NPR1, active compounds read low 0.923 | locus YOR231W, strain MKK1, active compounds read low 0.962 | locus YPL256C, strain CLN2, active compounds read low 0.961

NCCc1ccc(S(=O)(=O)F)cc1
inactive: [2] 1 | locus YAL040C, strain CLN3, active compounds read low 1.01 | locus YER002W, strain NOP16, active compounds read low 1.02 | [3] 1 | [4] 1.03 | locus YNL175C, strain NOP13, active compounds read low 1 | locus YNL197C, strain WHI3, active compounds read low 1.04 | locus YNL224C, strain SQS1, active compounds read low 1 | [5] 1.01 | locus YOR083W, strain WHI5 (second series), active compounds read low 0.997 | [6] 1.02 | [7] 1.01

CCCC(CC(=O)O)(C(=O)O)c1ccccc1 (stereo unspecified)
inactive: [2] 1.01 | locus YBR229C, strain ROT2, active compounds read low 1 | locus YCL061C, strain MRC1, active compounds read low 1.01 | locus YDL101C, strain DUN1, active compounds read low 1.01 | locus YDR150W, strain NUM1, active compounds read low 1 | locus YEL061C, strain CIN8, active compounds read low 1.01 | locus YGR078C, strain PAC10, active compounds read low 1 | locus YGR229C, strain SMI1, active compounds read low 1.01 | [1] 1.12 | locus YHR087W, strain rtc3, active compounds read low 1 | locus YJR043C, strain POL32, active compounds read low 1.01 | locus YJR075W, strain HOC1, active compounds read low 1 | locus YLR039C, strain RIC1, active compounds read low 1.03 | locus YLR058C, strain SHM2 (second series), active compounds read low 1.01 | locus YLR085C, strain ARP6, active compounds read low 1.05 | locus YLR262C, strain YPT6, active compounds read low 1.02 | locus YML094W, strain GIM5, active compounds read low 1.02 | locus YMR219W, strain ESC1, active compounds read low 1.01 | [3] 1 | [4] 1 | locus YNL298W, strain CLA4 (second series), active compounds read low 1.03 | [5] 0.998 | locus YNR030W, strain Alg12, active compounds read low 1.01 | [6] 1.06 | [7] 1.02 | locus YPR135W, strain CTF4, active compounds read low 1.06
